Compounds without any hit were thinned out: in the full panel of roughly 83,000, 20% have a hit.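 Percent growth is the endpoint: 0 to 100 indicates growth inhibition (40 means 60% inhibition), 0 means no net growth, and negative values indicate cell death.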 A number with no mark means an inactive call. The source made the active and inactive calls. How the source made its calls: active means growth percent below 10; inactive means the rest.
These compounds were tested on SK-MEL-2 melanoma (assay: NCI-60 one-dose screen, 48 h (100 = growth as untreated, 0 = no growth, -100 = all killed)). Conditions: 10 µM unless noted.

SMILES | growth
CC(=O)OC1/C=C\CC/C=C\C1 (configuration not stated) | 109%
CCCCCCCCC1OC1CCCCCCCC(=O)O (configuration not stated) | 103%
O=c1[nH]c(=S)[nH]c(O)c1/C=C1\C=Nc2ccccc21 | 128%
CCOC1=C(Cl)C(=O)C(OCC)=C(Cl)C1=O | 100%
Cc1ccc(C(=O)NN)cc1 | 119%
O=C1C(=O)c2ccccc2C(O)=C1CCCc1ccc(Oc2ccccc2)cc1 | 72.5%
CCN(CC)CCCC(C)Nc1c(C)cnc2cc(Cl)c(C)cc12 (configuration not stated) | 117%
Oc1ccc([S+](c2ccc(O)cc2)c2ccc(O)cc2)cc1 | 117%
Cn1c2c(cc(S(=O)(=O)c3ccccc3)c1=O)CCc1c-2cnn1-c1ccc(Cl)cc1 | -9.09% (active)
CCCCCN1CCN(C(CC(=O)c2ccccc2)C(=O)c2ccccc2)CC1 (configuration not stated) | 104%
S=C(N/N=C/c1cc(Cl)cc(Cl)c1)NC12CC3CC(CC(C3)C1)C2 | 116%
CC(=O)c1ccc2c(c1)c1ccccc1n2C | 98.4%
CC1(C)NC(=S)NC1=O | 129%
O=C(NC1CCN(Cc2ccccc2)CC1)c1cc(-c2cccnc2)nc2ccc(Cl)cc12 | 100%
O=C(O)CS(=O)c1ccc(Cl)cc1 (configuration not stated) | 114%
Cc1ccc(S(=O)(=O)NC(CCC(=O)Nc2ccccc2)C(=O)Nc2ccccc2)cc1 (configuration not stated) | -39.6% (active)
COc1ccc(/C=C2\CCCC3=C2N=C2SC=NN2C3c2ccc(OC)c(OC)c2)cc1OC (configuration not stated) | 109%

Reference: PubChem BioAssay (NCI)
